Reference: PubChem BioAssay (NCI)
About 79,000 compounds went through this panel and 15% of them were active in at least one assay; those are over-represented in the sample as a whole. A number with no mark means an inactive call. Activity calls are given as the source filed them. Rule as the data show it: active = growth inhibition above about 70%; inactive = the rest.

Assays:
[1] = NCI Yeast Anticancer Drug Screen. Data for the rad52 strain (AID 147);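 also: 0% = growth of vehicle-treated control cultures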; conditions: S. cerevisiae rad52 mutant growth inhibition, hits give high values
How it was run: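 DNA repair-defective yeast; compound exposure; growth scored against vehicle controls.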

[2] = NCI Yeast Anticancer Drug Screen. Data for the wt1 strain (AID 149);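 also: 0% = growth of vehicle-treated wt1 cultures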; conditions: S. cerevisiae wt1 strain (SPY 50644) growth inhibition, hits give high values
How it was run: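 Readout: yeast growth inhibition, normalised to vehicle controls, in the wt1 strain exposed to test compounds.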

[3] = NCI Yeast Anticancer Drug Screen. Data for the rad50EPP+ strain (AID 151);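 also: 0% = growth of vehicle-treated control cultures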; conditions: S. cerevisiae rad50 mutant strain, hits give high values
How it was run: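 rad50EPP+ yeast treated with test compounds. Readout: growth vs vehicle control.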

[4] = NCI Yeast Anticancer Drug Screen. Data for the mgt1 strain (AID 153); conditions: S. cerevisiae mgt1 mutant growth inhibition, hits give high values
How it was run: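 Growth inhibition relative to vehicle controls was scored for the mgt1 yeast strain after compound exposure.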

[5] = NCI Yeast Anticancer Drug Screen. Data for the rad50 strain (AID 155);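 also: 0% = growth of vehicle-only cultures of the same strain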; conditions: S. cerevisiae rad50 strain growth inhibition, hits give high values
How it was run: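 Compounds were tested on a yeast strain with an engineered DNA damage repair alteration; the reported value is growth inhibition normalised to vehicle treatment.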

[6] = NCI Yeast Anticancer Drug Screen. Data for the mec2-1 strain (AID 157); conditions: S. cerevisiae mec2-1 strain, hits give high values
How it was run: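 Growth inhibition is read against vehicle-treated controls after compound exposure of the mec2-1 yeast strain, which is defective in DNA damage repair or cell cycle control.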

[7] = NCI Yeast Anticancer Drug Screen. Data for the rad14 strain (AID 159);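 also: 0% = growth of vehicle-treated control cultures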; conditions: S. cerevisiae rad14 strain growth inhibition, hits give high values
How it was run: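 Compound-treated yeast with a defined DNA-repair lesion; growth inhibition normalised to vehicle-treated cultures.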

[8] = NCI Yeast Anticancer Drug Screen. Data for the sgs1 mgt1 strain (AID 161);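 also: 0% = growth of cultures given vehicle only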; conditions: S. cerevisiae sgs1 mgt1 strain, hits give high values
How it was run: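 This yeast growth screen uses a strain with defined DNA-repair lesions; compound-treated growth is compared with vehicle-treated growth.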

[9] = NCI Yeast Anticancer Drug Screen. Data for the CLN2oe strain (AID 163);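 also: 0% = growth of vehicle-only control cultures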; conditions: S. cerevisiae CLN2oe strain, hits give high values
How it was run: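 Compound-treated yeast; growth vs vehicle ctrl = % inhibition. Genetically altered strain (cell-cycle control).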

[10] = NCI Yeast Anticancer Drug Screen. Data for the cln2 rad14 strain (AID 165);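 also: 0% = growth equal to vehicle treated cultures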; conditions: S. cerevisiae cln2 rad14 strain, hits give high values
How it was run: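 Growth inhibition, relative to vehicle-treated controls, is the read-out. The test organism is a yeast strain with defined genetic alterations, cln2 rad14.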

[11] = NCI Yeast Anticancer Drug Screen. Data for the bub3 strain (AID 167); conditions: S. cerevisiae bub3 mutant strain, hits give high values
How it was run: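 Growth of a checkpoint-deficient yeast mutant is measured after compound exposure. Values represent inhibition relative to vehicle.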

[12] = NCI Yeast Anticancer Drug Screen. Data for the wt2 strain (AID 169);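 also: 0% = growth of vehicle-treated yeast cultures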; conditions: S. cerevisiae wt2 strain growth inhibition, hits give high values
How it was run: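 Compound exposure of yeast; growth compared with vehicle controls; inhibition reported.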

[13] = NCI Yeast Anticancer Drug Screen. Data for the mlh1 strain (AID 171);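 also: 0% = growth of vehicle-treated control cultures of the same strain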; conditions: S. cerevisiae mlh1 strain growth inhibition, hits give high values
How it was run: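 Compounds are applied to a genetically altered yeast strain, and its growth is compared with that of vehicle-treated cultures to give percent inhibition.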

[14] = NCI Yeast Anticancer Drug Screen. Data for the sgs1 strain (AID 173);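 also: 0% = growth of vehicle-only control cultures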; conditions: S. cerevisiae sgs1 mutant, hits give high values
How it was run: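 Compounds applied to genetically altered yeast; growth compared with vehicle-treated cultures to give % inhibition.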

[15] = NCI Yeast Anticancer Drug Screen. Data for the mlh1 rad18 strain (AID 175); conditions: S. cerevisiae mlh1 rad18 strain growth inhibition, hits give high values
How it was run: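 Cells of a genetically altered yeast strain, deficient in DNA damage repair, were treated with compound. Their growth was then compared with that of vehicle-treated cultures to give inhibition.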

[16] = NCI Yeast Anticancer Drug Screen. Data for the rad18 strain (AID 177); conditions: S. cerevisiae rad18 mutant growth inhibition, hits give high values
How it was run: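 Compounds are applied to a repair-deficient yeast strain, and growth is compared with that of vehicle-treated cultures to give percent inhibition.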

[17] = at 5.0 µM (retest, dose inferred, filed as 0.5)
[18] = at 50.0 µM (retest, dose inferred, filed as 5.0)

For `CC(C)/C(Cl)=N\OC(=O)Nc1ccc(F)cc1F`, the growth inhibition ([1]; at 1.2 µM) was 1%, the growth inhibition ([1]; at 3.7 µM) was 7% and the growth inhibition ([1]; at 11.0 µM) was 15%. For the same compound, the growth inhibition ([1]; at 33.0 µM) was 28%, the growth inhibition ([1]; at 100.0 µM) was 75% (active) and the growth inhibition ([2]; at 1.2 µM) was 2%. The growth inhibition ([2]; at 3.7 µM) was 1%, the growth inhibition ([2]; at 11.0 µM) was -2% and the growth inhibition ([2]; at 33.0 µM) was -1%. It also gave a growth inhibition ([2]; at 100.0 µM) of 6%, a growth inhibition ([3]; at 1.2 µM) of 7% and a growth inhibition ([3]; at 3.7 µM) of 13%. For the same compound, the growth inhibition ([3]; at 11.0 µM) was 25%, the growth inhibition ([3]; at 33.0 µM) was 54% and the growth inhibition ([3]; at 100.0 µM) was 85% (active). For the same compound, the growth inhibition ([4]; at 1.2 µM) was 3%, the growth inhibition ([4]; at 3.7 µM) was 1% and the growth inhibition ([4]; at 11.0 µM) was 4%. The growth inhibition ([4]; at 33.0 µM) was 13%, the growth inhibition ([4]; at 100.0 µM) was 96% (active) and the growth inhibition ([5]; at 1.2 µM) was 2%. The growth inhibition ([5]; at 3.7 µM) was 8%, the growth inhibition [5, 17] was 2% and the growth inhibition ([5]; at 11.0 µM) was 15%. For the same compound, the growth inhibition ([5]; at 33.0 µM) was 32%, the growth inhibition [5, 18] was 78% (active) and the growth inhibition ([5]; at 50.0 µM) was 6.55%. For the same compound, the growth inhibition ([5]; at 100.0 µM) was 80% (active), the growth inhibition ([6]; at 1.2 µM) was 5% and the growth inhibition ([6]; at 3.7 µM) was 9%. It also gave a growth inhibition [6, 17] of 4%, a growth inhibition ([6]; at 11.0 µM) of 13% and a growth inhibition ([6]; at 33.0 µM) of 28%. The growth inhibition [6, 18] was 83% (active), the growth inhibition ([6]; at 50.0 µM) was 72.4% (active) and the growth inhibition ([6]; at 100.0 µM) was 95% (active). For the same compound, the growth inhibition ([7]; at 1.2 µM) was 0%, the growth inhibition ([7]; at 3.7 µM) was 3% and the growth inhibition ([7]; at 11.0 µM) was 9%. It also gave a growth inhibition ([7]; at 33.0 µM) of 17%, a growth inhibition ([7]; at 100.0 µM) of 37% and a growth inhibition [8, 17] of -12%. The growth inhibition [8, 18] was 69%, the growth inhibition ([8]; at 50.0 µM) was 70.8% (active) and the growth inhibition ([9]; at 1.2 µM) was 7%. For the same compound, the growth inhibition ([9]; at 3.7 µM) was 11%, the growth inhibition ([9]; at 11.0 µM) was 12% and the growth inhibition ([9]; at 33.0 µM) was 12%. The growth inhibition ([9]; at 100.0 µM) was 24%, the growth inhibition [10, 17] was -1% and the growth inhibition [10, 18] was 38%. The growth inhibition ([10]; at 50.0 µM) was 44.8%, the growth inhibition ([11]; at 1.2 µM) was 23% and the growth inhibition ([11]; at 3.7 µM) was 38%. The growth inhibition [11, 17] was 27%, the growth inhibition ([11]; at 11.0 µM) was 70% (active) and the growth inhibition ([11]; at 33.0 µM) was 90% (active). For the same compound, the growth inhibition [11, 18] was 97% (active), the growth inhibition ([11]; at 50.0 µM) was 82.1% (active) and the growth inhibition ([11]; at 100.0 µM) was 98% (active). The growth inhibition ([12]; at 1.2 µM) was 0%, the growth inhibition ([12]; at 3.7 µM) was 0% and the growth inhibition ([12]; at 11.0 µM) was 2%. For the same compound, the growth inhibition ([12]; at 33.0 µM) was 12%, the growth inhibition ([12]; at 100.0 µM) was 63% and the growth inhibition ([13]; at 1.2 µM) was 0%. For the same compound, the growth inhibition ([13]; at 3.7 µM) was 6%, the growth inhibition ([13]; at 11.0 µM) was 9% and the growth inhibition ([13]; at 33.0 µM) was 16%. For the same compound, the growth inhibition ([13]; at 100.0 µM) was 53%, the growth inhibition ([14]; at 1.2 µM) was -1% and the growth inhibition ([14]; at 3.7 µM) was 0%. For the same compound, the growth inhibition ([14]; at 11.0 µM) was 4%, the growth inhibition ([14]; at 33.0 µM) was 27% and the growth inhibition ([14]; at 100.0 µM) was 83% (active). The growth inhibition [15, 17] was -29%, the growth inhibition [15, 18] was 69% and the growth inhibition ([15]; at 50.0 µM) was 58%. It also gave a growth inhibition ([16]; at 1.2 µM) of -3%, a growth inhibition ([16]; at 3.7 µM) of -1% and a growth inhibition ([16]; at 11.0 µM) of 4%. For the same compound, the growth inhibition ([16]; at 33.0 µM) was 17% and the growth inhibition ([16]; at 100.0 µM) was 79% (active).

Work on `CCOC(=O)C1=C(C)NC(C)=C(C(=O)OCCNC(=O)c2ccc(N=[N+]=[N-])cc2)C1c1ccccc1C(F)(F)F` (stereo not drawn) yielded a growth inhibition ([1]; at 1.2 µM) of 4%, a growth inhibition ([1]; at 3.7 µM) of 4% and a growth inhibition ([1]; at 11.0 µM) of 13%. The growth inhibition ([1]; at 33.0 µM) was 24%, the growth inhibition ([1]; at 100.0 µM) was 39% and the growth inhibition ([2]; at 1.2 µM) was 1%. The growth inhibition ([2]; at 3.7 µM) was 0%, the growth inhibition ([2]; at 11.0 µM) was -2% and the growth inhibition ([2]; at 33.0 µM) was 2%. It also gave a growth inhibition ([2]; at 100.0 µM) of 21%, a growth inhibition ([3]; at 1.2 µM) of -1% and a growth inhibition ([3]; at 3.7 µM) of 0%. The growth inhibition ([3]; at 11.0 µM) was 1%, the growth inhibition ([3]; at 33.0 µM) was 3% and the growth inhibition ([3]; at 100.0 µM) was -11%. It also gave a growth inhibition ([4]; at 1.2 µM) of -2%, a growth inhibition ([4]; at 3.7 µM) of -3% and a growth inhibition ([4]; at 11.0 µM) of -2%. For the same compound, the growth inhibition ([4]; at 33.0 µM) was 12%, the growth inhibition ([4]; at 100.0 µM) was 24% and the growth inhibition ([5]; at 1.2 µM) was 1%. The growth inhibition ([5]; at 3.7 µM) was -1%, the growth inhibition [5, 17] was 3% and the growth inhibition ([5]; at 11.0 µM) was 17%. For the same compound, the growth inhibition ([5]; at 33.0 µM) was 39%, the growth inhibition [5, 18] was 18% and the growth inhibition ([5]; at 50.0 µM) was 40.1%. The growth inhibition ([5]; at 100.0 µM) was 41%, the growth inhibition ([6]; at 1.2 µM) was 1% and the growth inhibition ([6]; at 3.7 µM) was 4%. For the same compound, the growth inhibition [6, 17] was 1%, the growth inhibition ([6]; at 11.0 µM) was -2% and the growth inhibition ([6]; at 33.0 µM) was 13%. For the same compound, the growth inhibition [6, 18] was -46%, the growth inhibition ([6]; at 50.0 µM) was 53.3% and the growth inhibition ([6]; at 100.0 µM) was 47%. For the same compound, the growth inhibition ([7]; at 1.2 µM) was 0%, the growth inhibition ([7]; at 3.7 µM) was -4% and the growth inhibition ([7]; at 11.0 µM) was 3%. For the same compound, the growth inhibition ([7]; at 33.0 µM) was 8%, the growth inhibition ([7]; at 100.0 µM) was 22% and the growth inhibition [8, 17] was 5%. It also gave a growth inhibition [8, 18] of 51%, a growth inhibition ([8]; at 50.0 µM) of 9.9% and a growth inhibition ([9]; at 1.2 µM) of -3%. It also gave a growth inhibition ([9]; at 3.7 µM) of -2%, a growth inhibition ([9]; at 11.0 µM) of -2% and a growth inhibition ([9]; at 33.0 µM) of 25%. The growth inhibition ([9]; at 100.0 µM) was 53%, the growth inhibition [10, 17] was 4% and the growth inhibition [10, 18] was 19%. The growth inhibition ([10]; at 50.0 µM) was 2.85%, the growth inhibition ([11]; at 1.2 µM) was -8% and the growth inhibition ([11]; at 3.7 µM) was -7%. It also gave a growth inhibition [11, 17] of -42%, a growth inhibition ([11]; at 11.0 µM) of -5% and a growth inhibition ([11]; at 33.0 µM) of 4%. The growth inhibition [11, 18] was 29%, the growth inhibition ([11]; at 50.0 µM) was 57.4% and the growth inhibition ([11]; at 100.0 µM) was 31%.
